Data published in PubChem BioAssay (NCATS).
Several values for one entry are separate records, joined by “and”; a condition that tells them apart may be missing. Equal entries are not always repeated. Results filed as inconclusive are left out. Some structures have more than one record in an assay (separate samples or runs), and their calls can disagree. Activity calls are given as the source filed them. Calls come from the whole dose curve; as a rule, active = well fitted activation curve with a large enough effect; inconclusive = small, poorly fitted or top-dose-only effect; inactive = no such curve, though single readings can be large or run the other way.

Molecular target: Cellular tumor antigen p53 (Homo sapiens) (UniProt P04637)
Test: Primary qHTS for small molecule compounds that upregulate eGFP-tagged delta133p53alpha (in N-terminal) cells. (AID 2060322); note: nearly all actives have a fitted effect of over 75% in size;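 for activation: cells pre-induced with doxycycline then dosed without doxycycline; series mostly up to about 56 µM; 0% = DMSO vehicle and 100% = reference activator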
Details: NCI-H358 eGFP-delta133p53alpha fluorescence, 24 h; activation: active compounds read high
Source text: Assay Development and Screening Technology
National Center for Advancing Translational Sciences (NCATS),
National Institute of Health (NIH), Rockville, Maryland
Cellular senescence (CS) is one of the hallmarks of aging and age-related diseases. Senescent cells are characterized by an irreversible growth arrest, an increase in senescence-associated beta-galactosidase (SA-beta-gal) activity and p16INK4a expression, an activation of the DNA damage response pathways, and the emergence of a senescence-associated secretory phenotype (SASP).
Delta133p53alpha, a human/primate-specific p53 protein isoform, delays or inhibits the induction of CS and SASP in various types of human cells, including progeria-derived fibroblasts, primary normal astrocytes, and CD8+ T lymphocytes. Induction of delta133p53alpha with small molecule compounds may provide therapeutic opportunities for inhibition of senescence/SASP-associated pathologies in progeria syndromes, astrocyte-mediated neuroprotection in neurodegenerative diseases, and possibly prevention and treatment of a wider range of senescence- and aging-associated diseases.
Here we report the development and validation of a cell-based quantitative high throughput screening (qHTS) assay in 1,536-well format. This qHTS assay uses the NCI-H358 cell line with doxycycline-inducible expression of enhanced green fluorescent protein (eGFP)-tagged delta133p53alpha, which allows efficient and highly quantitative measurement of the protein levels.
PROTOCOL TABLE (as described by Inglese J, Shamu CE and Guy RK. 2007)
SEQUENCE No. (e.g., 1, 2, 3, etc.); […] (e.g., Cells, Incubation, Reagent, etc.); VALUE; DESCRIPTION.
1; Cells; 4uL; 800 doxycycline treated cells / well in doxycycline-free media, 1536-well black, clear-bottom low base Aurora microplates.
2; Compounds; 23 nL; Kalypsis pin tool (Wako) equipped with 1536-well pin heads, 5-azacytidine positive control.
3; Incubation; 24 hr; 37C, 5% CO2; 95% relative humidity.
4; Aspiration; 1x; BioTek EL406 washer dispenser (Agilent).
5; Fixing; 3.5% paraformaldehyde, BioTek EL406 washer dispenser (Agilent).
6; Washing; 1x PBS; BioTek EL406 washer dispenser (Agilent).
7; Nuclei staining; 1:1000 dilution of Hoechst 33342 (Thermofisher), BioTek EL406 washer dispenser (Agilent).
8; Incubation; 20 min; in the dark at room temperature.
9; Washing; 2x, 1x PBS (ThermoFisher), BioTek EL406 washer dispenser (Agilent).
10; Reagent; 10 uL; 1x PBS per well, sealed with clear adhesive tape.
NOTES (numbers refer to sequence numbers above).
1. NCI-H358 cells expressing eGFP-tagged delta133p53alpha were grown in T75 culture flasks and treated with doxycycline for 24h, at 10 ng/ml for eGFP-D133p53a cells (N-terminal cell) and 100 ng/ml for D133p53a-eGFP cells (C-terminal cells). Cells were trypsinized, counted using a Counted 3 Automated Cell Counter (Thermo Fisher), and diluted to a concentration of 200,000 cells/ml. A Multidrop Combi Reagent Dispenser (ThermoFisher) was used to dispense 800 cells/well in […] of doxycycline-free media, into 1536-well black/clear bottom low base plates (AuroraMicroplates).
2. After plating cells, 23 nl of compound library, DMSO vehicle control or positive control (5-azacytidine) were transferred by Pin Tool (Wako). The plate map layout was the same for each plate: (column 1) non-doxycycline treated cells + DMSO vehicle control; (column 2) doxycycline treated cells + DMSO vehicle control baseline; (column 3) doxycycline treated cells + positive control 57.5 uM final concentration 5-azacytidine; (column 4) doxycycline treated cells + serial dilution of 5-azacytidine, 16-point 1:2 titration spanning 1.8 nM to […] final concentration; (columns 5-48) doxycycline treated cells + titration of library compounds.
3. Cells were incubated at 37 °C, 5 % CO2, 95% RH with breathable metal lid for 24h.
4-10. […] After two washes, 10 ul of 1X PBS (Thermo Fisher) was dispensed to each well. Clear adhesive plate seals (VWR) were applied and plates stored at 4 °C.
11. […]
Potency is the fitted concentration of half-maximal effect.

Chain of Cellular tumor antigen p53 (Homo sapiens) (P04637 whole entry, looked up): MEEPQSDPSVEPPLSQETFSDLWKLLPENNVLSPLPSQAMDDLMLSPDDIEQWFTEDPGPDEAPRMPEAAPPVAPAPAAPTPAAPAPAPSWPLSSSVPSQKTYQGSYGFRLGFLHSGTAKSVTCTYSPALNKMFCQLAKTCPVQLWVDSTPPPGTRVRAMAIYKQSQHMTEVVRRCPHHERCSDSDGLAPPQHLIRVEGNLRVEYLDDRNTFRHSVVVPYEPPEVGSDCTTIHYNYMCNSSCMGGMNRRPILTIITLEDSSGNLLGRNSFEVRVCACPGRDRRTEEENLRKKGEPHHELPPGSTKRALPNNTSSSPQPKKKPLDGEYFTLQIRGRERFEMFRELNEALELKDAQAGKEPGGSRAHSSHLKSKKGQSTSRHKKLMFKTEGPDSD

Structure (SMILES) | activation | Potency
COc1ccc([C@H](Cc2ccncc2)c2ccccc2)cc1OC1CCCC1 | -2.86% (inactive) | –
CS(=O)(=O)N1CCC(NC(=O)c2[nH]ncc2NC(=O)c2c(Cl)cccc2Cl)CC1 | – | 3.01 µM (active)
Nn1nnc2ccccc21 | 15.1% (inactive) | –
C=C1C(=O)OC(CCCCCCCC)C1C(=O)O (stereo not given) | -0.0763% (inactive) | –
COC1OC(O)C2(CCC3(O2)C(C)CC2OC(=O)C4(C)CCCC3(C)C24)C1O (stereo not given) | 9.92% (inactive) | –
NC(=O)C1CCCc2c1[nH]c1ccc(Cl)cc21 (stereo not given) | 10.6% (inactive) | –
CC(C)(CC(=O)N1CCCC1)NCC(=O)N1C[C@@H](F)C[C@H]1C#N | 0.333% (inactive) | –
COc1ccc(C(=O)Nc2c(Cl)cncc2Cl)cc1OC1CCCC1 | 0% (inactive) | –
COc1ccc(OC)c(-c2ccc(NC(=O)c3ccncc3F)cc2)c1 | -5.73% (inactive) | –
C=CC(=O)N1CC(N2CCN(C(=O)CNc3cc(C4CC4)c(Cl)cc3O)CC2)C1 | 10% (inactive) | –
O=C(O)CN1C(=O)c2cccc3cccc(c23)C1=O | -6.69% (inactive) | –
CC(C)CC(=O)OC[C@H]1O[C@@](COC(=O)CC(C)C)(O[C@H]2O[C@H](CO)[C@@H](O)[C@H](O)[C@H]2OC(=O)CC(C)C)[C@@H](OC(=O)CC(C)C)[C@@H]1O | -7.14% (inactive) | –
COc1c2c(c(C)c3c1C(=O)OC3)OC1(C)CC(O)C34OC(OC)(OC3(C)C)C(O)CC4(C)C1C2 (stereo not given) | -2.29% (inactive) | –
CC1(C)CC=C(c2cnc3ccccc3c2)c2cc(C(=O)Nc3ccc(C(=O)O)cc3)ccc21 | 3.34% (inactive) | –
COc1ccc(N2CCN(C(=O)c3cc4c(s3)-c3ccccc3S(=O)(=O)C4)CC2)cc1 | -13.8% (inactive) | –
COc1cccc(CN(C(=O)CC(C)(C)C)[C@H]2C[C@H](C(=O)N3CCNCC3)N(Cc3ccc4c(c3)OCO4)C2)c1 | 1% (inactive) | –
COc1cc2c(cc1OC)N1C(=O)C[C@]34C=CCN5CC[C@@H]2[C@@H](CC3)[C@]514 | 3.05% (inactive) | –
NS(=O)(=O)c1cc2c(cc1Cl)NCNS2(=O)=O | -8.47% (inactive) and 26.3% (inactive) and -35.3% (inactive) | –
COc1cc(C(=O)N2CCCCCCC2)cc(OC)c1OC | -6.21% (inactive) | –
Cc1cc(C(C)Nc2ccccc2C(=O)O)c2nc(N3CCOCC3)cc(=O)n2c1 (stereo not given) | 14.3% (inactive) | –

Structure (SMILES) | activation | Potency
CCNC(=O)Nc1ccc2ncc(Nc3ccc(C)cc3)nc2n1 | -1.61% (inactive) | 30.1 µM (active)
COc1cc(OC)nc(O[C@H](C(=O)O)C(OC)(c2ccccc2)c2ccccc2)n1 | -22% (inactive) | –
NC(=O)C1(N2CCCCC2)CCN(CCCN2c3ccccc3CCc3ccc(Cl)cc32)CC1 | 3.35% (inactive) | –
CCC(C)C(=O)O[C@H]1[C@@H](O[C@H]2O[C@H](CO)[C@@H](O)[C@H](O)[C@H]2O)O[C@H](CO)[C@@H](O)[C@@H]1O (stereo not given in full) | 13.7% (inactive) | –
CC1(C(=O)O)CCCC2(C)C3=CCC4CC3(CCC12)CC4CO (stereo not given) | 3.82% (inactive) | –
CCCOc1ccc(CCc2nc3cc(-c4c(C)noc4C)ccc3n2CCN2CCOCC2)cc1 | -35.8% (inactive) | –
O=C(O)Cc1cn([C@@H]2O[C@H](CO)[C@@H](O)[C@H](O)[C@H]2O[C@@H]2O[C@H](CO)[C@@H](O)[C@H](O)[C@H]2O)c2ccccc12 | 3.82% (inactive) | –
CO[C@@H]1[C@H](N(C)C(=O)c2ccccc2)C[C@H]2O[C@]1(C)n1c3ccccc3c3c4c(c5c6ccccc6n2c5c31)C(=O)NC4 | 25.1% (inactive) | –
O=C(c1ccc(F)cc1)C1CCN(CCn2c(=O)nc3n(c2=O)CCCC3)CC1 | -6.21% (inactive) | –
N[C@@H](CSCCCO)C(=O)O | -10% (inactive) | –
Cc1cc(O)c(C(C)C)cc1O[C@@H]1O[C@H](CO)[C@@H](O)[C@H](O)[C@H]1O | -17.6% (inactive) | –
Cc1ccccc1-n1nc(-c2c(-c3ccc(F)cc3)nn3c2NC[C@@H](CO)C3)ccc1=O | 2.68% (inactive) | –
CSc1nc2cc(Oc3cccc(Cl)c3Cl)c(Cl)cc2[nH]1 | -40.2% (inactive) | –
Oc1ccc(CCNCCCCCCNCCc2ccccc2)cc1O | 0% (inactive) | –
CC(=O)SCC(Cc1ccccc1)C(=O)NCC(=O)OCc1ccccc1 (stereo not given) | 16.6% (inactive) | –
N#Cc1ccc2[nH]cc(CCCCN3CCN(c4ccc5oc(C(N)=O)cc5c4)CC3)c2c1 | 11.5% (inactive) | –
CC1=C2C(=O)C=C(CO)C2C2OC(=O)C(CS(=O)(=O)O)C2C(OC(=O)Cc2ccc(O)cc2)C1 (stereo not given) | -22.1% (inactive) | –
C=CC(C)(C)C1(CC2NC(=O)C3CCCN3C2=O)C(=O)Nc2cc3c(cc21)C=CC(C)(C)O3 (stereo not given) | 6.87% (inactive) | –
C/C=C1\[C@H](O[C@@H]2O[C@H](CO)[C@@H](O)[C@H](O)[C@H]2O)OC=C(C(=O)O)[C@H]1CC(=O)OCCc1ccc(O)cc1 | 0.763% (inactive) | –
